The campaign covered roughly 48,000 compounds. About 13,000 (27%) showed an effect of 50% or more. The list shows a part of the results.
System: Wolbachia pipientis
Experiment: Anti-Wolbachia Cell-Based Screen
Format: functional
Design: scale not given: in the data most compounds retested in dose-response had high values
Conditions: 5 µM

SMILES | Percent Effect
CN1CCCC2(CC1)CCN(C(=O)CCc1ccccc1F)CC2 | -19.97%
c1ccc2nc(NCC3(N4CCOCC4)CCSC3)cnc2c1 (stereo unspecified) | -14.05%
CC(C(=O)Nc1cccc(N2CCCCC2)c1)n1cncn1 (stereo unspecified) | 4.529%
O=C(NCCc1ccccc1F)NCC(O)c1cccc(F)c1 (stereo unspecified) | 91.24%
Cc1[nH]c2ccccc2c1-c1ccnc(NCCN2CCOCC2)n1 | 0.04004%
CC(C)c1nc(C2CCCN(C(=O)CN3CCN(C)CC3)C2)no1 (stereo unspecified) | -17.54%
Cc1ccc(CN2CCc3c(CN(C)C)n[nH]c3C2)s1.O=C(O)C(F)(F)F.O=C(O)C(F)(F)F | -7.014%
N#Cc1cccc(CN2CC3(CCCCN3c3cncnc3)CC2=O)c1.O=C(O)C(F)(F)F (stereo unspecified) | -19.74%
COc1ccccc1CNc1ncc(-c2cc(C)no2)c(C(C)C)n1 | 92%
Cc1cc(C)n(-c2ccc(C(=O)NCC(CO)Cc3ccco3)cc2)n1 (stereo unspecified) | 116.9%
COc1ccc(-c2noc(C(N)CCSC)n2)cc1 (stereo unspecified) | 92.78%
CCc1n[nH]c(C2CN(C(=O)c3cc(C4CC4)on3)CCO2)n1 (stereo unspecified) | 117.8%
Cc1nc(COC[C@@]23CCC[C@@H]2CN(Cc2nccs2)C3)cs1.O=C(O)C(F)(F)F | 8.352%
CCc1nn2c(=N)c(C#N)n[nH]c2c1-c1ccc(OC)cc1 | 103%
CNC(=O)CN1CCOCC2(CCCN(Cc3ccsc3)C2)C1.O=C(O)C(F)(F)F.O=C(O)C(F)(F)F (stereo unspecified) | 99.42%
CC1(C)CN(C(=O)c2cnc(CN3CCCC3)s2)CC[C@]1(C)O | -20.27%
Cc1cncc(C(=O)N2CCC3(CC2)NC(=O)CC3c2ccccc2)c1.O=C(O)C(F)(F)F (stereo unspecified) | -43.74%
CC(=O)N1CCC(Nc2ccc(Br)cc2C#N)C1 (stereo unspecified) | -20.23%
CCCn1nccc1-c1nccnc1CC1CCN(C(C)=O)C1 (stereo unspecified) | 94.67%
Cc1cnn(CCC(=O)N2CCCC(c3cc(C(N)=O)[nH]n3)C2)c1 (stereo unspecified) | 5.057%
Cc1cccc(CS(=O)(=O)NCC(O)Cc2ccccc2)c1 (stereo unspecified) | 2.043%

SMILES | Percent Effect
COc1c(C2CCCN2CC(=O)Nc2cc(C)no2)c(C)nn1C (stereo unspecified) | -8.496%
CS(=O)(=O)c1ccc(CN2CCCCC2c2cccc(F)c2)cc1 (stereo unspecified) | 5.873%
CNc1cncc(C2CCCN2C(=O)CCn2ccnc2C(C)C)n1 (stereo unspecified) | 103%
Cc1nnc(N(CCC#N)CCC#N)s1 | 120.1%
O=C(Cn1cc(-c2ccccc2)cn1)N1CCNC1=O | 110%
COCCNC(=O)[C@@H]1CCO[C@@H]2CCN(c3ccc(C)nn3)C[C@@H]21 | -1.212%
O=C(CSc1ccc(F)cc1)NS(=O)(=O)c1ccc2c(c1)OCCO2 | -12.15%
CC(C)NC(=O)NCCCOC1CCOCC1 | -1.893%
O=C(NC1CC1)c1cc(Cl)ccc1-n1cnnn1 | 2.892%
Cc1cccc(C(C(=O)N(C)CCc2cn[nH]c2)N(C)C)c1 (stereo unspecified) | -40.91%
COc1ccc(OC)c(C2CCN(C(=O)C3CCN(C(C)C)CC3)C2)c1 (stereo unspecified) | -6.334%
CN(CCOc1ccccc1)C(=O)Nc1cccn(C)c1=O | -7.911%
CN(C)C1CC2(CCN(C(=O)NC3CC3)CC2)c2ccccc21.O=C(O)C(F)(F)F (stereo unspecified) | -41.61%
O=C(O)C(F)(F)F.O=C(O)C(F)(F)F.c1csc(CN2CCCn3cnc(CN4CCCC4)c3C2)c1 | -7.451%
Cc1cnn(CCNCc2ccccc2Oc2cccnc2)c1 | 8.919%
O=C(CN1CCCC(Cn2cncn2)C1)NCc1ccco1 (stereo unspecified) | 1.739%
COCCNC(=O)c1cc(S(=O)(=O)N2CCCC2)cs1 | 6.896%
OCCN1CCCCC1C1OCCO1 (stereo unspecified) | 89.19%
Cc1nnc(NC(=O)NC2CCOc3ccccc32)s1 (stereo unspecified) | 11.11%
Cc1nc2c(c(NCc3ccc(-c4ccccn4)s3)n1)CCNCC2 | 3.518%
CSCC(=O)N(Cc1ccccn1)Cc1ccccc1C | -1.935%

SMILES | Percent Effect
CN(C)C(=O)CN1CCCC1c1nccnc1Nc1ccccn1 (stereo unspecified) | 99.96%
CN1CCN(C[C@H]2OC[C@@H]3CCN(C(=O)c4cnccn4)C[C@@H]32)CC1.O=C(O)C(F)(F)F.O=C(O)C(F)(F)F | -7.535%
CN1CCC(N[C@@H]2CO[C@H](CNC(=O)c3cccs3)[C@H]2O)CC1 | -3.68%
COC(=O)c1ccc(C(=O)N2CCCC(Nc3ccc(F)cc3)C2)cc1 (stereo unspecified) | -50.64%
CN(C)Cc1cnc(C2CCN(C(=O)c3cccc(Cl)c3)C2)[nH]1 (stereo unspecified) | 128.9%
CCCN1CCc2c(C(=O)N(C)Cc3ccccn3)nn(C)c2C1.O=C(O)C(F)(F)F.O=C(O)C(F)(F)F.O=C(O)C(F)(F)F | 5.255%
O=C(CCn1cccn1)N1C[C@@H]2CC[C@H](C1)N(Cc1ccccn1)C2=O | 2.815%
CN(C)CCN(C)C1CCCN(C(=O)c2ccc(Cn3ccnc3)o2)C1 (stereo unspecified) | -5.736%
CCO[C@H]1CO[C@@]2(CCCN(S(=O)(=O)c3ccccc3)C2)C1 | -23.06%
O=C(Cc1ccc2c(c1)CCO2)N1CCCC1c1noc(C2CC2)n1 (stereo unspecified) | 96.74%
CCS(=O)(=O)N1CCc2cc(C(=O)NC)c(NCC(C)C)nc2CC1 | -9.983%
CN(C)c1nccc(NCc2cc(-c3cccs3)n[nH]2)n1 | 108.4%
O=C(Cc1ccon1)NC1CC2(CCC2)Oc2ccccc21 (stereo unspecified) | 0.8032%
CCNc1ncc(C(=O)NCCCc2ccncc2)cn1 | -5.909%
COCC1(C(=O)N2CCC(c3nccn3CC3CC3)CC2)CCC1 | 2.579%
COc1ccc2cc(-c3n[nH]cc3CN3CCSCC3)ccc2c1 | -6.074%
Cc1ccn(CCNc2ncnc3c2CCN(Cc2ncc[nH]2)CC3)n1 | 5.519%
CN(C)CCN(Cc1ccc(Cl)cc1)C(=O)c1cc[nH]n1 | 3.118%
Cc1cnc(NCC(C)(C)N2CCN(C)CC2)nc1 | -0.3057%

Source: ChEMBL document CHEMBL3988442, “University of Dundee, Small-Polar-MMV Screening Library” (2021)
